The full data set covers some 7,900 targets. This sample favours those with a hit. About 0.6% of all pairs of compound and target were hits. Values without a mark were called inactive.

Chain of UniProt Q9BZL4 (Q9BZL4 whole entry, looked up): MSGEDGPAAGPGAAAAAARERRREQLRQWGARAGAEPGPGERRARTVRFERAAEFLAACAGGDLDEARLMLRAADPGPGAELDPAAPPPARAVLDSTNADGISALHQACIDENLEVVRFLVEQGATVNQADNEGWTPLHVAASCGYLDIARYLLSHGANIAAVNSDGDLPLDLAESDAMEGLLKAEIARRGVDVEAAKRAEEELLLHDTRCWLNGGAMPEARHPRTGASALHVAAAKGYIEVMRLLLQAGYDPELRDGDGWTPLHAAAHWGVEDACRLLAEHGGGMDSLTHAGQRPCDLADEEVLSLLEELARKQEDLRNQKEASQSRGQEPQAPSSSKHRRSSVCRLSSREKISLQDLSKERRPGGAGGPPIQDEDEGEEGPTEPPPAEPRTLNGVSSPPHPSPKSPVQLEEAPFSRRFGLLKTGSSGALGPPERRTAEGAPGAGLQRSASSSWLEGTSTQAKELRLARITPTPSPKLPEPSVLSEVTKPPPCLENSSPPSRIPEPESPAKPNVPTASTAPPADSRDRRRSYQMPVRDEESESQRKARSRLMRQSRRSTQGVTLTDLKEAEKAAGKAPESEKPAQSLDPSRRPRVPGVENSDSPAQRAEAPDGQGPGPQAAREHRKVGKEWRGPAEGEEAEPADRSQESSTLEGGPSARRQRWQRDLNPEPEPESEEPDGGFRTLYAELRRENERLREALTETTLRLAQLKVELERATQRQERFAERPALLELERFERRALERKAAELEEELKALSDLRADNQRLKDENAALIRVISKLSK
Chain of UniProt Q96RV3 (Q96RV3 whole entry, looked up): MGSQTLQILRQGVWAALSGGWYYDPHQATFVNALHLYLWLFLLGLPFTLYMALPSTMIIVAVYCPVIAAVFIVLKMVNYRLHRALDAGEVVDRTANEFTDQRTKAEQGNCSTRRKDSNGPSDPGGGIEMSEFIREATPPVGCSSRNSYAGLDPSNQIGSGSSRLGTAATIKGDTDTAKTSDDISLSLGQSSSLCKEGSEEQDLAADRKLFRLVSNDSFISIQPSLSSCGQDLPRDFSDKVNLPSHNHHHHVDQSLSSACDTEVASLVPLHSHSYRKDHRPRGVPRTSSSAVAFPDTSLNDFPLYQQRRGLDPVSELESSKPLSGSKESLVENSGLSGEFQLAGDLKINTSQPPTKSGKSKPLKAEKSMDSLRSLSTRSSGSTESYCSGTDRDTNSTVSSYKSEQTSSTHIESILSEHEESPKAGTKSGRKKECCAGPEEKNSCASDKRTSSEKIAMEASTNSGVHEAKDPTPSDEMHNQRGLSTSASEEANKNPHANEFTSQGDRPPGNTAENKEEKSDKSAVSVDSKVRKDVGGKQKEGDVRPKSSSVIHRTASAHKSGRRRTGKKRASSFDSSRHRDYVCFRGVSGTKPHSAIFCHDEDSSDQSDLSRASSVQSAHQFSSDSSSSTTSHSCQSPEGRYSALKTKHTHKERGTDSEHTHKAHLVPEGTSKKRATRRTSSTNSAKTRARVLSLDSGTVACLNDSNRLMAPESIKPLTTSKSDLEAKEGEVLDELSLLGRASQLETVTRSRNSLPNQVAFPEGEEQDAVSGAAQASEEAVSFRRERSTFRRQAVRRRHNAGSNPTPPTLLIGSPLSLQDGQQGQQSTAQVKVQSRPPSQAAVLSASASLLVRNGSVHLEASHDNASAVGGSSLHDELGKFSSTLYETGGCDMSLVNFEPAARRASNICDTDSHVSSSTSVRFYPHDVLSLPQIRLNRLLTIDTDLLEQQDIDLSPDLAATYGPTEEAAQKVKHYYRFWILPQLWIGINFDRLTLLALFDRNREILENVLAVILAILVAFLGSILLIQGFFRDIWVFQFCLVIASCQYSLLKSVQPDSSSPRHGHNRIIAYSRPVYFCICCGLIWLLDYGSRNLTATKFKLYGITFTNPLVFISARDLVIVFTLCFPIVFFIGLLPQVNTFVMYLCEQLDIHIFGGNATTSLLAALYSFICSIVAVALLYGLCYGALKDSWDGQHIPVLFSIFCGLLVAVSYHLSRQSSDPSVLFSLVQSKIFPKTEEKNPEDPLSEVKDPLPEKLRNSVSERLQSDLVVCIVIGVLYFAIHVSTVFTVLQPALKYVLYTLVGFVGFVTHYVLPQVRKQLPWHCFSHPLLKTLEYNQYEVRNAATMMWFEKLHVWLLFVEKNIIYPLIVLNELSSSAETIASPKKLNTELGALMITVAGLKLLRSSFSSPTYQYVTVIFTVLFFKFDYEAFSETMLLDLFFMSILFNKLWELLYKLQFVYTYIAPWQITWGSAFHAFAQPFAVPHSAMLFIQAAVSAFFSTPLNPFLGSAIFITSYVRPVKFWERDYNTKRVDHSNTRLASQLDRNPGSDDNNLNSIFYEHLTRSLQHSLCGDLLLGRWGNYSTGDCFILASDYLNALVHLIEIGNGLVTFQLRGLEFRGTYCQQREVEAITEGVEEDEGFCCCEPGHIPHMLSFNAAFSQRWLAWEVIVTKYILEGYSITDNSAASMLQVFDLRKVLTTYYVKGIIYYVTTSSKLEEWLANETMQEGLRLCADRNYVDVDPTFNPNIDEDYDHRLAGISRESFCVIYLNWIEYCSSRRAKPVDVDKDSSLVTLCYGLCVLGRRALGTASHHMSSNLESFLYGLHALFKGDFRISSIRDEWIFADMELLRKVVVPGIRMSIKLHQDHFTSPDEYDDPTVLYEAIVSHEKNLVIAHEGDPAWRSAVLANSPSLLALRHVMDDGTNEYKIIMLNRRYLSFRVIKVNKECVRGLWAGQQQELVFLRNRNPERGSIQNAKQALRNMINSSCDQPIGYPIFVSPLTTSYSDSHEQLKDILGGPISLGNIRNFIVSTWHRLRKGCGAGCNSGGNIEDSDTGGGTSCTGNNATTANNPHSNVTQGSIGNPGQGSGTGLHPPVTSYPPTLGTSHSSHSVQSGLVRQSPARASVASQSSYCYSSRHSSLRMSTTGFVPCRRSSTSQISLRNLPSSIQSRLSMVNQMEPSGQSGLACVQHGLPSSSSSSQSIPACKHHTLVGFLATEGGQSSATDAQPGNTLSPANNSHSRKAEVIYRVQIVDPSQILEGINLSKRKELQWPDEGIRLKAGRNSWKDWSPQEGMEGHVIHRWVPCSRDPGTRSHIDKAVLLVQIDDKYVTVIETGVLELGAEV
Chain of UniProt Q8NDX5 (Q8NDX5 whole entry, looked up): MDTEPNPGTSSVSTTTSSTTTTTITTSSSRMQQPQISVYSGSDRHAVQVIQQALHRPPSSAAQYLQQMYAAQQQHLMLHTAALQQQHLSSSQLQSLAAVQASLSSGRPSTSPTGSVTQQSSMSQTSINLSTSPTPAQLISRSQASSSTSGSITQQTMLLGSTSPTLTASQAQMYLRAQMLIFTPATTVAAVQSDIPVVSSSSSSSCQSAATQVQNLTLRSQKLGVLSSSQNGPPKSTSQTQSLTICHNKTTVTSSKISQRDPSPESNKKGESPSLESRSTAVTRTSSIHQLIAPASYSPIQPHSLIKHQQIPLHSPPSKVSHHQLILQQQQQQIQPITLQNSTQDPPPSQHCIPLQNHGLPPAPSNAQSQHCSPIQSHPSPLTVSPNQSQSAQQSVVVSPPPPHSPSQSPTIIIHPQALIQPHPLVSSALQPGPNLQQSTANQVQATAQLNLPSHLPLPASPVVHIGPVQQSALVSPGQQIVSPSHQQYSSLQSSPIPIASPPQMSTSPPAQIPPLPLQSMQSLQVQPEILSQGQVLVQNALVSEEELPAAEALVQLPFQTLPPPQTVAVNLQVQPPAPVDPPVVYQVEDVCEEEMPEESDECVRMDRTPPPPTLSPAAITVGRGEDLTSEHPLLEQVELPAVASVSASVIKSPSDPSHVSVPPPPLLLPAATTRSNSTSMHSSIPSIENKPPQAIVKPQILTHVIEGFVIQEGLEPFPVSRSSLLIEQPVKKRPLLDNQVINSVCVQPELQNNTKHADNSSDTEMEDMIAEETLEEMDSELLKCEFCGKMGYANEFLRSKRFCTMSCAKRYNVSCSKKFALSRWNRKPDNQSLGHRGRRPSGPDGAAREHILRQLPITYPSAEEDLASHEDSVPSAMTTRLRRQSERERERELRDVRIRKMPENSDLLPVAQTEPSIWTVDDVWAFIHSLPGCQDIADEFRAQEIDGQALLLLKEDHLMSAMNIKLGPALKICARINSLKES
Chain of UniProt P14618 (P14618 whole entry, looked up): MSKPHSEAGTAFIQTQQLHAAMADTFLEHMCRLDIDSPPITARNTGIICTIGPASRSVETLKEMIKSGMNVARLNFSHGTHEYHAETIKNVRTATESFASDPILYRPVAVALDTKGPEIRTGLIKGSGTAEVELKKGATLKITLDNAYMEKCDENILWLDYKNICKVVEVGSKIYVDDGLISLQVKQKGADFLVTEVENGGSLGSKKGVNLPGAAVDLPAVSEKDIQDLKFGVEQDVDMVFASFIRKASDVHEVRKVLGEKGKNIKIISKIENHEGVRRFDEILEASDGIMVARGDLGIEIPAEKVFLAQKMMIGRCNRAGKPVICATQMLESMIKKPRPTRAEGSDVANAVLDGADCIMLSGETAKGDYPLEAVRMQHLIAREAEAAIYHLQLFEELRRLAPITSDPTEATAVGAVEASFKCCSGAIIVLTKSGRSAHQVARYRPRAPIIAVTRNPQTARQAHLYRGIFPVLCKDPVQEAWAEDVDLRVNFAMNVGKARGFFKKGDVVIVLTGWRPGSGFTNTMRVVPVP
Chain of UniProt Q15126 (Q15126 whole entry, looked up): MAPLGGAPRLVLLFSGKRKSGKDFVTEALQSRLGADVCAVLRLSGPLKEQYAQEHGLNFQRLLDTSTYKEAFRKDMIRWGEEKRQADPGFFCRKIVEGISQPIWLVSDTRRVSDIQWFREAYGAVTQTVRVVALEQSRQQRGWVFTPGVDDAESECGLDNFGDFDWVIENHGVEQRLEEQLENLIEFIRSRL
Chain of UniProt Q68D20 (Q68D20 whole entry, looked up): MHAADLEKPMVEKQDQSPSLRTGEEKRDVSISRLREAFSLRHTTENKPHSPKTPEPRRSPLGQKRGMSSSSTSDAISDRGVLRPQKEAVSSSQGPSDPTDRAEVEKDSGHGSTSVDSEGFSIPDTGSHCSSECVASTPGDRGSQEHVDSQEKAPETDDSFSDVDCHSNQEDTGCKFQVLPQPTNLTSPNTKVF

Compound in one experiment: COc1cc2nc(-c3cc(F)ccc3O)nc(N[C@@H]3CNC[C@H]3C(C)(C)O)c2cc1OC
Nature of the experiment: log2 fold change, soluble protein after heating vs DMSO (PISA); higher = thermal stabilisation; K562 cells, 10 uM, 30 min; active = over 0.2 and 3.5 SD of the protein, either way, in both replicates (recomputed). An outline of the steps: (§1)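 Thermal stability values are relative to control samples and come from duplicates. They are expressed as log2 fold changes. For measurement, K562 cells (2×10^6 cells/mL) received 10 μM compound for 30 min, and aliquots were heated for 3 min over 48°C-58°C, pooled, and extracted at 4°C in PBS with 0.5% NP-40. Soluble protein, the supernatant after 21,000xg for 90 min, was quantified by TMTpro 16plex LC-MS/MS with equalised channel sums.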
As for PSMC1 (UniProt G3V4X1), the log2 fold change is -0.106.
Turning to PPP1R12C (UniProt Q9BZL4), the log2 fold change is -0.237.
Same read-out and setting: as for PDE4A (UniProt P27815), the figure is 0.112.
PSMA3 (UniProt H0YJ03): the log2 fold change was 0.203.
With PRR14L (UniProt Q5THK1), the log2 fold change was 0.069.
Regarding PHLDB1 isoform 2 (UniProt Q86UU1), the log2 fold change was -0.069.
As for PKM isoform 2 (UniProt P14618), the log2 fold change is 0.141.
For PIGH (UniProt Q14442), the log2 fold change is -0.019.
The same measure, in the same setting: to POLB (UniProt P06746) belongs 0.037; to PPP2R5B (UniProt Q15173), 0.148.
Take PTPA (UniProt A6PVN8): the log2 fold change is -0.085.
For the target PHRF1 (UniProt Q9P1Y6), the log2 fold change is 0.049.
Same read-out and setting: as for PSD3 (UniProt Q9NYI0), the figure is 0.141.
With PIAS4 (UniProt Q8N2W9), the log2 fold change is 0.069.
The same measure, in the same setting: to PCNX1 (UniProt Q96RV3) belongs 0.34; to PCF11 (UniProt O94913), 0.076.
Still for that read-out and setting: as for POLR2E (UniProt P19388), the figure is 0.291 (active); as for PSMA3 (UniProt G3V4X5), 0.255; as for PUF60 isoform 2 (UniProt Q9UHX1), -0.071.
Same read-out and setting: to PTEN isoform 2 (UniProt P60484) belongs -0.251.
With PHC3 isoform 7 (UniProt Q8NDX5), the log2 fold change was -0.03.

Compound in another experiment: COc1cc2ncnc(Nc3ccc(F)c(Cl)c3)c2cc1OCCCN1CCOCC1 [gefitinib]
The experiment is described as above. An outline of the steps: as §1
On to PMVK (UniProt Q15126), for which the log2 fold change was -0.189.
Still for that read-out and setting: to PPP1R12B isoform 6 (UniProt O60237) belongs 0.077; to PSMC1 (UniProt G3V4X1), -0.036; to PPP1R12C (UniProt Q9BZL4), 0.074.
Still for that read-out and setting: as for PCBP2 (UniProt F8VZX2), the figure is -0.111; as for PRR14L (UniProt Q5THK1), -0.065; as for PHLDB1 isoform 2 (UniProt Q86UU1), 0.149.
With PKM isoform 2 (UniProt P14618), the log2 fold change was -0.056.
With POLB (UniProt P06746), the log2 fold change is 0.199.
The same measure, in the same setting: to PPP2R5B (UniProt Q15173) belongs -0.079.
On the same count and under the same terms, as for PAN2 (UniProt Q504Q3), the figure is 0.013; as for PTPA (UniProt A6PVN8), 0.021.
Still for that read-out and setting: as for PSD3 (UniProt Q9NYI0), the figure is 0.036; as for PCNX1 (UniProt Q96RV3), -0.028.
Regarding PMS2CL (UniProt Q68D20), the log2 fold change was 0.033.
For POLR2E (UniProt P19388), the log2 fold change was 0.007.
With PHC3 isoform 7 (UniProt Q8NDX5), the log2 fold change is -0.153.

(Values after the supplement of paper PMC10849652.)
